# Reference: ChEMBL document CHEMBL4513149, “CO-ADD screening of MMV (CH) - MMV compounds” (2021)
# Measured potencies and affinities stand elsewhere.
# Key:
# Staphylococcus aureus = conditions: Concentration 20 uM; ASSAY_TEST Inhibition of Bacterial Growth; detection method Absorption (OD600); MEDIA CAMHB; plate type 384well; NBS; CORNING #3640; time 18 hr
# Escherichia coli = conditions: Concentration 20 uM; ASSAY_TEST Inhibition of Bacterial Growth; detection method Absorption (OD600); MEDIA CAMHB; plate type 384well; NBS; CORNING #3640; time 18 hr
SMILES,Inhibition (Staphylococcus aureus),Inhibition (Escherichia coli)
CCOC(=O)c1noc(N)c1-c1ccccc1,31.41%,11.39%
NC(=O)c1cc(-c2ccsc2)ccc1OCCOc1ccccc1,14.87%,5.41%
CCCCN(CCCC)c1c(C#N)cc(S(=O)(=O)Nc2ccccc2)cc1C#N,3.78%,-2.29%
CS(=O)(=O)N1CCC(Cn2nc(Cc3cccc4ccccc34)c3c(N)ncnc32)CC1,11.53%,3.3%
Cc1nn(C)cc1C(C)Nc1nncc(-c2ccc(C(F)(F)F)cc2)n1 (stereo not drawn),2.57%,3.9%
CC(C)(C)c1cnc(NC(=O)c2ccccc2O)s1,23.8%,4.86%
C[C@]1(O)C[C@@H](c2nc(-c3ccc4ccc(-c5ccccc5)nc4c3)c3c(N)nccn32)C1 [LINSITINIB],13.39%,6.95%
COc1ccc(C2=NN(C3CCCCCC3)C(=O)C2(C)C)cc1OCCCCOc1ccc(-c2nn[nH]n2)cc1,39.77%,-0.89%
c1ccc2c(c1)CN(CC1CC1)CC1(CCN(Cc3c[nH]c4cnccc34)CC1)O2,14.8%,1.67%
CC(C)n1nc(-c2cc3c(Cl)cccc3[nH]2)c2c(N)ncnc21,11.03%,4.95%
CC(C)(C)OC(=O)N1CCN(c2cc(-c3ccc(Oc4ccccc4)cc3)n[nH]2)CC1,17.78%,7.28%
O=C(NC1CC1)c1ccc(N2CCC(Cc3ccccc3)CC2)nc1,20.17%,11.23%
CCN(CC)C(=O)N1CCN(C)CC1 [DIETHYLCARBAMAZINE],20.12%,7.97%
Clc1ccc(Cl)c(CO[C@H]2CCCC[C@@H]2n2ccnc2)c1,22.53%,7.4%
